Experimental findings from PubChem BioAssay are described below.

Values without a mark were called inactive. For some of these results: Entries with a potency or affinity are not part of this list. Activity calls are given as the source filed them. Unless noted, the rule behind the calls is not given here.

Assay [1] can be described thus: antimalarial activity against Dd2 strain (AID 2302;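 active = growth inhibition above 50% at the single 2 µM test dose, taken to imply half-maximal potency below 2 µM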;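 note: 0% = DMSO untreated growth and 100% = chloroquine plus artemisinin killed control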). The conditions noted are these: P. falciparum Dd2 in RBCs, LDH growth readout, 72 h; at 2 µM; stronger effect = higher value.
A short description of assay [2]: HepG2 cytotoxicity, primary screen, cytotoxicity control for P. falciparum antimalarial project, cell-based, ATP luminescence (AID 2303;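 active = inhibition above 50%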;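 note: 0% = DMSO wells and 100% = digitonin-killed cells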). The settings on record: HepG2 viability, 24-48 h, at 10 µM, stronger effect = higher value.
Assay [3] addresses L-lactate dehydrogenase (Plasmodium falciparum (isolate CDC / Honduras)) (UniProt Q27743). Briefly: PfLDH activity inhibition – cell lysate, 3D7 strain, counter-screen for P. falciparum growth inhibition project (AID 2304).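 Note: 0% = vehicle and 100% = reference inhibitor.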 The settings on record: P. falciparum 3D7 crude extract, LDH APAD/NBT absorbance; at 2 µM; stronger effect = higher value. (In general: The purpose of a counterscreen is to sort out artefacts and off-target activity.)

Assay [4] is described as follows: inhibition of 3D7 malaria parasite growth – strain 3D7 (AID 2306).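 Note: 0% = DMSO wells and 100% = chloroquine plus artemisinin control wells.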 The settings on record: P. falciparum 3D7 erythrocytic growth, LDH absorbance, 72 h; at 2 µM; stronger effect = higher value.
Assay [5] concerns the target Calcium-dependent protein kinase 1 (Plasmodium falciparum (isolate 3D7)) (UniProt P62344). Briefly: PfCDPK1 kinase inhibitors, biochemical, TCAMS library (AID 1159585; cut-off not given, nearly all actives have IC50 up to about 0.98 µM;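 note: inhibitors leave more ATP so luminescence rises with inhibition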). The conditions noted are these: recombinant PfCDPK1, Kinase-Glo ATP depletion luminescence. For orientation: In Kinase-Glo more light means more ATP remaining.
Assay [6] addresses Plasmodium falciparum protein kinase 6 (PK6, PF3D7_1337100) (UniProt Q8IDW1). Briefly: PfPK6 kinase inhibitors, biochemical, TCAMS library (AID 1159586). The conditions noted are these: recombinant PfPK6, Kinase-Glo ATP depletion luminescence.
Assay [7] concerns the target Protein kinase 7 (PK7), Plasmodium falciparum 3D7 (PF3D7_0213400) (UniProt Q7YTF7). Briefly: inhibition of Plasmodium PK7 catalytic activity – biochemical, TCAMS antimalarial set, Kinase-Glo luminescence (AID 1159587). The settings on record: recombinant PfPK7, Kinase-Glo ATP depletion luminescence.
The target of assay [8] is Calcium-dependent protein kinase 4 (Plasmodium falciparum (isolate 3D7)) (UniProt Q8IBS5). Kind of assay: PfCDPK4 kinase inhibitors, biochemical, TCAMS library (AID 1159588; cut-off not given, nearly all actives have IC50 up to about 0.91 µM). The conditions noted are these: recombinant PfCDPK4, Kinase-Glo ATP depletion luminescence.
Calcium-dependent protein kinase 4 (Plasmodium falciparum (isolate 3D7)), sequence (Q8IBS5 whole entry, looked up): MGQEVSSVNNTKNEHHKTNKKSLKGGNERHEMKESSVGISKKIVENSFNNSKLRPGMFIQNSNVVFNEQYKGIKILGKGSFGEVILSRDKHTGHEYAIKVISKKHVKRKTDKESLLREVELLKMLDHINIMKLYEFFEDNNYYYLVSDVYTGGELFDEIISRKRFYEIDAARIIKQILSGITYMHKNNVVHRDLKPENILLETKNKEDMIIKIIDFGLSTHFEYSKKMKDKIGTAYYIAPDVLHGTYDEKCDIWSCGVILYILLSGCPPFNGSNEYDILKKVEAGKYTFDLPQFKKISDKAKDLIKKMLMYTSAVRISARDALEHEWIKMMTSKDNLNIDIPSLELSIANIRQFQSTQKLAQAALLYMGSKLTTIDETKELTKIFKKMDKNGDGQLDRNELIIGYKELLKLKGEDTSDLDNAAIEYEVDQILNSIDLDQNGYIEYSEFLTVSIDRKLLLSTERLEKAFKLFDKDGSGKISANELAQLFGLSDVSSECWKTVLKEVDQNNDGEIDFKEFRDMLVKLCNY

Protein kinase 7 (PK7), Plasmodium falciparum 3D7 (PF3D7_0213400), sequence (Q7YTF7 1-343): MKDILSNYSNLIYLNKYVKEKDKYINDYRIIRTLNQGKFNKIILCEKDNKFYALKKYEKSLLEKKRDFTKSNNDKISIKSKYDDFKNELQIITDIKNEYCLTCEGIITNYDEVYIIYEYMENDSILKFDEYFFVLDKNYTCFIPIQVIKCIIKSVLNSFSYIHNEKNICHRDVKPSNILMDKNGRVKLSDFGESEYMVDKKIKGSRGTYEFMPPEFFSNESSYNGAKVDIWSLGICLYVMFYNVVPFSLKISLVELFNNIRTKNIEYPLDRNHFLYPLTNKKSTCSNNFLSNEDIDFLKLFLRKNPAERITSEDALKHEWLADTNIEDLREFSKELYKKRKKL
Calcium-dependent protein kinase 1 (Plasmodium falciparum (isolate 3D7)), sequence (P62344 whole entry, looked up): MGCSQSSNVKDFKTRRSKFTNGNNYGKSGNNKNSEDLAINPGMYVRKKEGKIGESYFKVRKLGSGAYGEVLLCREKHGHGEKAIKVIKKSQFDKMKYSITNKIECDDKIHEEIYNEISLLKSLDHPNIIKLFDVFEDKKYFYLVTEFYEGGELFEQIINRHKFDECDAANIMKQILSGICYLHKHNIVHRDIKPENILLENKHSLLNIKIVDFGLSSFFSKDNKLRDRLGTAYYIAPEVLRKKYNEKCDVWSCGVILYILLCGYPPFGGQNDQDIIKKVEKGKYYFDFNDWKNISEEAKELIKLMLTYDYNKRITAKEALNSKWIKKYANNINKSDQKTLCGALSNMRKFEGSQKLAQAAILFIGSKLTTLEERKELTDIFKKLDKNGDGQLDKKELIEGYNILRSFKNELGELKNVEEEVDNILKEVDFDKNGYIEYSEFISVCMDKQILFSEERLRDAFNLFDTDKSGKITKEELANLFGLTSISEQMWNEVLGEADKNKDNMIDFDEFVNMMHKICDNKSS
Plasmodium falciparum protein kinase 6 (PK6, PF3D7_1337100), sequence (Q8IDW1 1-305): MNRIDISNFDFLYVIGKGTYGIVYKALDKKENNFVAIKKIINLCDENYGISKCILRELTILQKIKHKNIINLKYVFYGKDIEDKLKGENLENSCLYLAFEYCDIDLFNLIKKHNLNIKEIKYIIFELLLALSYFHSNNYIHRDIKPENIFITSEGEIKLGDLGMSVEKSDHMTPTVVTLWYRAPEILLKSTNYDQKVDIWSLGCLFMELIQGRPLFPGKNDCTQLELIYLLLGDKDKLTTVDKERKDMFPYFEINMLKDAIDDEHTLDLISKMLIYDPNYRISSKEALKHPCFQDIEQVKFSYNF
L-lactate dehydrogenase (Plasmodium falciparum (isolate CDC / Honduras)), sequence (Q27743 whole entry, looked up): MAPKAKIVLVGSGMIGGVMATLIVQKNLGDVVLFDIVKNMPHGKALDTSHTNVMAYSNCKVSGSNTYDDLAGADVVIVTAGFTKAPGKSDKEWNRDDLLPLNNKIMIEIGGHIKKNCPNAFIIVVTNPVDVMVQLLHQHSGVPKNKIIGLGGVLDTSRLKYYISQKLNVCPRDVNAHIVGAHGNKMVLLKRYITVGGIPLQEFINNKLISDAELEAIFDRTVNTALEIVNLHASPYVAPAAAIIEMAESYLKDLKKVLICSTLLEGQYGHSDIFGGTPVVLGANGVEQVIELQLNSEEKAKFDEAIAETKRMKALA

`COC(=O)c1ccc2nc(-c3ccc(C(=O)NC4CCN(Cc5ccccc5)CC4)s3)[nH]c2c1`: the growth inhibition was 71% (active) in assay [1] and 99% (active) in assay [4]. The inhibition (as a rule, the change of the read-out against control, counted positive when it falls) in assay [2] was -7%; in assay [3], -4%. Besides, the result in assay [5], in assay [6], in assay [7] and in assay [8] was inactive.
Turning to `CCC(C)(C)c1ccc(Oc2ccc(NC(=O)Nc3ccc(Cl)c(Cl)c3)cc2)cc1`, the growth inhibition in assay [1] was 97% (active); in assay [4], 98% (active). Besides, the inhibition in assay [2] is 13%; in assay [3], -1%. The outcome in assay [5], in assay [6], in assay [7] and in assay [8] was inactive.
For `COc1ccc2nccc([C@@H](O)CN3CCC(NCc4nc5ccccc5s4)CC3)c2c1`, the growth inhibition in assay [1] is 5%; in assay [4] it was 93% (active). The inhibition in assay [2] was 8%; in assay [3] it was -3%. For the same molecule, the outcome in assay [5], in assay [6], in assay [7] and in assay [8] was inactive.
As to `CC1(C)C(=O)Nc2ccc3c(c21)CC1SC(=O)NN=C31` (stereo not given), the growth inhibition in assay [1] was 92% (active); in assay [4] it was 96% (active). For the same molecule, the inhibition in assay [2] was 6%; in assay [3], -1%. In addition, the outcome in assay [5], in assay [6], in assay [7] and in assay [8] was inactive.
For `CC(C)[C@H](NC(=O)c1c(CN2CCC(N3CCCCC3)CC2)c(-c2ccccc2)nc2cc(O)ccc12)c1ccccc1`, the growth inhibition is 73% (active) in assay [1] and 100% (active) in assay [4]. Besides, the figures for the inhibition in assay [2] and in assay [3] were 10% and 4%, respectively. Also, the result in assay [5], in assay [6], in assay [7] and in assay [8] was inactive.
Consider `Fc1ccc(CNc2ncc(-c3ccsc3)c(-c3nccs3)n2)cc1`, for which the growth inhibition in assay [1] was 77% (active); in assay [4], 94% (active). Also, the inhibition in assay [2] was 7%; in assay [3] it was -2%. Moreover, the result in assay [5], in assay [6], in assay [7] and in assay [8] was inactive.
On to `Cc1ccc(Nc2nc(NN=Cc3cccc(O)c3)nc(Nc3ccc([N+](=O)[O-])cc3)n2)cc1C`, for which the growth inhibition in assay [1] was 69% (active); in assay [4], 101% (active). The inhibition is -2% in assay [2] and 5% in assay [3]. The result in assay [5], in assay [6], in assay [7] and in assay [8] was inactive.
For `O=C(NCc1ccc(F)cc1)Nc1cccc(-c2ccc(-c3nc4ccc(F)cc4[nH]3)cc2)c1`, the growth inhibition in assay [1] was 96% (active); in assay [4], 101% (active). Further, the inhibition in assay [2] is 7%; in assay [3] it was -3%. Further, the outcome in assay [5], in assay [6], in assay [7] and in assay [8] was inactive.
Take `CCCCNS(=O)(=O)c1ccc(NC(=O)c2cc([N+](=O)[O-])ccc2Cl)cc1`: the values for the growth inhibition in assay [1] and in assay [4] were 47% and 92% (active), respectively. The inhibition in assay [2] was 12%; in assay [3] it was -3%. In addition, the result in assay [5], in assay [6], in assay [7] and in assay [8] was inactive.
For `CCCCCN1CCCN(Cc2cccc(NC(=O)c3ccc(-c4ccccc4)cc3)c2)CC1`, the growth inhibition in assay [1] is 15%; in assay [4] it was 95% (active). Moreover, the inhibition in assay [2] was 23%; in assay [3], 6%. Further, the result in assay [5], in assay [6], in assay [7] and in assay [8] was inactive.
As for `COC(=O)c1cccc(CNCc2ccc(-c3ccc(-c4nc5ccc(F)cc5[nH]4)cc3)cc2)c1`, the results for the growth inhibition in assay [1] and in assay [4] were 95% (active) and 100% (active), respectively. In addition, the inhibition is 8% in assay [2] and 2% in assay [3]. Moreover, the outcome in assay [5], in assay [6], in assay [7] and in assay [8] was inactive.
As to `COc1cc(OC)cc(-c2nn(-c3ccc([N+](=O)[O-])cc3C#N)c(=S)n2Cc2ccco2)c1`, the growth inhibition in assay [1] and in assay [4] was 100% (active) in each case. Moreover, the figures for the inhibition in assay [2] and in assay [3] were 11% and -6%, respectively. For the same molecule, the result in assay [5], in assay [6], in assay [7] and in assay [8] was inactive.
For `COc1ccc2nccc(N3CCC(O)(CCNCc4ccc5c(n4)NC(=O)CO5)CC3)c2n1`, the growth inhibition in assay [1] is 24%; in assay [4], 100% (active). Also, the inhibition is 18% in assay [2] and -4% in assay [3]. Besides, the outcome in assay [5], in assay [6], in assay [7] and in assay [8] was inactive.
Take `COCCCNc1sc(S(=O)(=O)c2ccccc2)nc1S(=O)(=O)c1ccc(C)cc1`: the growth inhibition is 44% in assay [1] and 84% (active) in assay [4]. Besides, the inhibition was 7% in assay [2] and -1% in assay [3]. For the same molecule, the outcome in assay [5], in assay [6], in assay [7] and in assay [8] was inactive.
On to `Nc1nc(F)nc2nc[nH]c12`, for which the figures for the growth inhibition in assay [1] and in assay [4] were 25% and 89% (active), respectively. For the same molecule, the inhibition in assay [2] is 78% (active); in assay [3], -2%. Moreover, the outcome in assay [5], in assay [6], in assay [7] and in assay [8] was inactive.
As to `Cc1cc(-c2cccc(CNCCc3ccc(Cl)cc3)c2)cnc1N`, the growth inhibition in assay [1] is 3%; in assay [4], 90% (active). The inhibition is 19% in assay [2] and 0% in assay [3]. The result in assay [5], in assay [6], in assay [7] and in assay [8] was inactive.
Turning to `Cc1ccc(NC(=O)c2ccc(C(=O)NC3CCN(CC4CCCCC4)CC3)cc2)cc1`, the results for the growth inhibition in assay [1] and in assay [4] were 0% and 93% (active), respectively. Besides, the inhibition in assay [2] was 36%; in assay [3], -6%. Moreover, the outcome in assay [5], in assay [6], in assay [7] and in assay [8] was inactive.
As to `O=C(/C=C/c1ccc([N+](=O)[O-])cc1)N1CCC(NS(=O)(=O)c2ccc(F)cc2)CC1`, the growth inhibition is -2% in assay [1] and 96% (active) in assay [4]. Besides, the inhibition is -7% in assay [2] and -10% in assay [3]. Besides, the result in assay [5], in assay [6], in assay [7] and in assay [8] was inactive.
Turning to `CCN(CC1CCN(CC2(O)CCOCC2)CC1)c1cc(C)nc(Nc2ccc(Cl)cc2)n1`, the results for the growth inhibition in assay [1] and in assay [4] were 99% (active) and 101% (active), respectively. Besides, the inhibition was 34% in assay [2] and -4% in assay [3]. For the same molecule, the outcome in assay [5], in assay [6], in assay [7] and in assay [8] was inactive.
Consider `COc1ccc(-c2ccc(NC(=O)c3cccc(Cl)c3)c(F)c2)cc1CNC(C)C`, for which the growth inhibition in assay [1] was 14%; in assay [4] it was 93% (active). Further, the inhibition is 19% in assay [2] and -5% in assay [3]. Further, the outcome in assay [5], in assay [6], in assay [7] and in assay [8] was inactive.
